From PubChem BioAssay
Hits are enriched below; roughly 3.2% of the tested compounds scored in any of these assays.
CaV13 FRET inh: Primary screen for inhibitors of IQ motif and Ca2+-dependent inactivation inhibitor domain binding in CACNA1D, Förster resonance energy transfer in living cells, …. HEK cells, CFP/YFP FRET ICDI-IQ, plate reader, 10 min; percent FRET-ratio fall versus neutral wells. inhibition, % at 12.3 µM. 340,000 tested, 0.098% active. AID 743397;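 active = mean replicate inhibition of at least 30% and at least 1% of replicates passing that level; inconclusive = only one of the two criteria is met; inactive = neither criterion is met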;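 note: 0% = median of the neutral control wells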
DENV2 CPE rescue: inhibitors of DENV2 cytopathic effect, primary screen, cell-based, plate reader, single concentration. DENV2-infected cells, cytopathic effect rescue. CPE inhibition, % at 9.99 µM. 350,000 tested, 1.7% active. AID 651640, 2012; in the data active = CPE inhibition above about 20%, passing the limit was not always enough; inconclusive = no clear call, values can overlap the other calls; tested in BHK-21 cells;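 note: 0% = median of neutral control wells and 100% = median of positive control wells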
PGC1a acetyl inh: inhibitors of PGC1a acetylation signal, primary screen, cell-based, U2OS, AlphaScreen, inhibitor mode; AID 651687, 2012; AlphaScreen anti-acetyl-lysine; with virally co-expressed GCN5 acetyltransferase; inhibition, % at 15.6 µM; 350,000 tested, 0.17% active;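 active = every replicate shows inhibition of at least 40%; inconclusive = mean inhibition at least 40% but some replicate below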;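 note: 0% = neutral control wells and 100% = positive control wells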
ERAP1 HTS inh: human ERAP1 aminopeptidase inhibitors, primary screen, biochemical, single point, plate reader. Endoplasmic reticulum aminopeptidase 1 (Homo sapiens), Q9NZ08. recombinant ERAP1, Leu-AMC fluorescence, 60 min. inhibition, % at 10.7 µM. 340,000 tested, 0.15% active;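 active = mean replicate inhibition of at least 30%, or all replicates individually reaching that 30% level; inactive = mean below 30% and not every replicate reaching it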;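 note: 0% = neutral control wells and 100% = L-leucinethiol positive control wells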
Target sequence (Q9NZ08 whole entry, looked up): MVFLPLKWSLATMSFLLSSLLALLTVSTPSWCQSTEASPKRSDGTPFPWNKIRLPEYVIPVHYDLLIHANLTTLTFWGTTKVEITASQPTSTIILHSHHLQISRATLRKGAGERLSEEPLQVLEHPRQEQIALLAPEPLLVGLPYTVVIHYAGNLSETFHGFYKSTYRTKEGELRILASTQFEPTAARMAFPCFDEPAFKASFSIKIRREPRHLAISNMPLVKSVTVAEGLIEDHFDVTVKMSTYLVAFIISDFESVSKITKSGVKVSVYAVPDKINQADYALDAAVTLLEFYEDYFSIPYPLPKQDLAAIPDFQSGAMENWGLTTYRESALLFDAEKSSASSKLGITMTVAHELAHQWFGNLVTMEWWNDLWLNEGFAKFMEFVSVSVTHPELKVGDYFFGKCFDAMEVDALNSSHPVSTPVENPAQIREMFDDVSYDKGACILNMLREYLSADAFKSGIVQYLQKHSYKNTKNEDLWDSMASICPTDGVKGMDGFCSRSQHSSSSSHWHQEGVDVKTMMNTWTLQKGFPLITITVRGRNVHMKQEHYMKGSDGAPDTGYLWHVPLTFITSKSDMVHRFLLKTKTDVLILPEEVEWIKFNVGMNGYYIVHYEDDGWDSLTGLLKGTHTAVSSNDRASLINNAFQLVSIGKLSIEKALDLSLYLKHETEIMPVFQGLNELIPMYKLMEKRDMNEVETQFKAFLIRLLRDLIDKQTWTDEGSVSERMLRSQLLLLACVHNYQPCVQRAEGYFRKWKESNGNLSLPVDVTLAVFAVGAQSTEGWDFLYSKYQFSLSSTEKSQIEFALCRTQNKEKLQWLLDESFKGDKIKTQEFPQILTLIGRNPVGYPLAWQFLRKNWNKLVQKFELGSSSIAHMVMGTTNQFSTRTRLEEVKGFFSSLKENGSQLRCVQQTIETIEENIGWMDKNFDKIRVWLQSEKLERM
Ecoli rRNA inh: reduced GFP signal of wild-type E. coli, primary screen, bacterial rRNA inhibitor project, GFP/RFP fluorescence, OD600, single point; E. coli WT GFP vs humanized-ribosome RFP mutants, 24 h; hits give low values; DMSO median 0, no signal -100; GFP signal change (wild-type ribosome), % (concentration not given with the values); 350,000 tested, 1.6% active;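 active = significant combined selectivity score with lowered wild-type GFP, culture density cut under 30%, mutant RFP and density less affected; inactive = any of these conditions unmet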
GSIS activator: GLuc luminescence reporter in INS-1E cells, primary screen for activators of glucose-dependent secretion of insulin. 370,000 tested, 0.61% active. AID 743287, 2014. activation, % at 16.6 µM. INS-1E GLuc reporter insulin secretion, 2-3 h;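 active = lowest replicate activation of at least 40%, so every replicate reaches that level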;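 note: 0% = median of neutral control wells and 100% = median of IBMX positive control wells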
AID977621: growth inhibition of wild-type GFP E. coli, dose response, H69 mutant RFP, cherry-pick. shares compounds with Ecoli rRNA inh. E. coli wild-type GFP strain growth, fluorescence, 24 h. activity change, negative = inhibition at 50 µM. 1,900 tested, under 10 active. AID 977621, 2014;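 active = Wild-type ribosome reporter drop at least double the humanized mutant ribosome reporter drop, growth loss under a set limit; inconclusive = no clear call, values can overlap the other calls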;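 note: wild-type GFP and H69 mutant RFP strains grown together 50/50 in each well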
AID977628: E. coli growth inhibition, wild-type GFP versus h24 humanized RFP strain, dose response, h24 mutant RFP vs wild-type GFP, cherry-pick | activity change, negative = inhibition at 50 µM | E. coli WT GFP strain growth, fluorescence, 24 h | shares compounds with Ecoli rRNA inh | AID 977628, 2014 | 1,900 tested, under 10 active;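 active = compound lowering the normal-ribosome reporter at least twice as much as the humanized-ribosome reporter, growth loss under a set limit; inconclusive = no clear call, values can overlap the other calls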;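 note: wild-type GFP and h24 humanized RFP strains co-cultured 1 to 1 per well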
Active calls of the source: *; ? = inconclusive; / = no result given.

SMILES	CaV13 FRET inh	DENV2 CPE rescue	PGC1a acetyl inh	ERAP1 HTS inh	Ecoli rRNA inh	GSIS activator	AID977621	AID977628
COc1ccc(NC(=O)N(C)C[C@@H]2Oc3ccc(NS(=O)(=O)c4ccccc4)cc3C(=O)N([C@@H](C)CO)C[C@H]2C)cc1	/	15.2	-2.4	-2.7	1.8	16.4	/	/
COc1ccc(Nc2nc(N)c([N+](=O)[O-])c(N3CCCC3)n2)cc1	-2.3	-1.6	-3.2	4.4	-20.8*	3.7	5.67	-5.46
CCC(C)(C)n1nnnc1C(c1ccncc1)N1CCC(Cc2ccccc2)CC1 (stereo unspecified)	-3.5	/	-14.0	/	/	/	/	/
COc1ccc(S(=O)(=O)Nc2ccc3c(c2)CC(=O)N([C@@H](C)CO)C[C@H](C)[C@H](CN(C)C(=O)Nc2ccc4c(c2)OCO4)O3)cc1	/	-11.9	0.3	3.9	3.5	4.1	/	/
COc1cccc(NC2=Nc3cccc4cccc2c34)c1	-19.1	-2.3	/	0.9	-34.4*	-0.4	-0.484	/
C=CCNc1ccc2c(c1)OC[C@H](CC(C)C)NS2(=O)=O	-6.6	-4.9	/	-1.0	-22.8*	7.0	?	/
N#C/C(=C\c1ccncc1)c1nc2ccccc2o1	-1.7	4.3	-3.5	/	1.9	-6.2	/	/
COc1ccc(NC(=O)N[C@@H]2CC[C@@H](CCNC(=O)Cc3ccncc3)O[C@@H]2CO)cc1	/	5.7	0.5	1.0	-2.9	5.5	/	/
COC(=O)Cn1c2[n+](c3ccccc31)CC(O)CS2 (stereo unspecified)	/	/	0.1	/	/	/	/	/
C[C@@H]1CN([C@@H](C)CO)C(=O)c2cc(NC(=O)Nc3cccc4ccccc34)ccc2O[C@@H]1CN(C)C(=O)Nc1ccccc1	/	7.9	-2.6	-12.9	-0.5	-2.2	/	/
C[C@@H]1NS(=O)(=O)c2c(F)cccc2O[C@@H]1c1ccccc1	-4.6	-1.1	/	/	-21.8*	0.8	/	?
COc1ccccc1N1CCN(C(=O)Nc2cccc(Cl)c2)CC1	-6.2	-6.3	-0.7	2.4	-23.4	-28.5	/	/
CCOc1ccc(NC(=O)CCc2nnc3ccc(N4CCC(C)CC4)nn23)cc1	-13.0	-6.6	/	1.0	-20.4*	-34.0	-1.43	/
Cc1ccc(S(=O)(=O)c2cc3ccccc3oc2=O)cc1	-4.9	/	-3.7	/	/	7.8	/	/
O=C(NC1CCCC1)c1ccc([N+](=O)[O-])s1	6.5	-3.6	/	-3.0	-20.4*	-17.8	-17.2	-3.93
CCCn1c(NCc2ccc3c(c2)OCO3)nc2ccccc21	-7.3	5.2	-17.7	-2.7	-22.1*	-18.1	/	?
C[C@@H]1CCCCO[C@H](CN(C)C(=O)CCCN(C)C)[C@H](C)CN([C@H](C)CO)C(=O)c2cc(NC(=O)Nc3cccc4ccccc34)ccc2O1	/	-1.8	2.3	1.0	2.0	-16.3	/	?
COc1ccc(NC(=O)N(C)C[C@@H]2Oc3ccc(NC(=O)CCCCCC(=O)Nc4ccccc4N)cc3CC(=O)N([C@H](C)CO)C[C@H]2C)cc1	/	-2.3	-0.3	-0.6	0.7	20.4	/	/
CN1C(=O)c2cc(NC(=O)c3ccc(F)c(F)c3)ccc2OC[C@H]2O[C@@H](CC(=O)O)CC[C@@H]21	/	1.4	3.6	/	0.6	-2.7	/	/
COc1ccc(CNc2cc([N+](=O)[O-])ccc2OC)cc1	-7.0	-2.3	-3.7	-2.4	-20.8*	-9.3	-6.37	/
CCN=C1NN=C(c2ccc(C)cc2)CS1	-7.3	-5.1	12.5	0.3	-22.5*	19.5	-10.5	-8.07
Cc1ccsc1C(=O)C1CCCN(Cc2cc(F)ccc2-n2cccn2)C1 (stereo unspecified)	2.0	-4.5	/	-2.9	-32.6*	-11.5	-12.9	-13.8
O=C(c1ccc(F)cc1)N1CCCCN2[C@H](CO)[C@@H](c3ccc(C#CC4(O)CCCC4)cc3)[C@H]2C1	/	0.3	7.3	-1.9	1.5	-7.9	/	/
CCS(=O)(=O)c1nc(S(=O)(=O)c2ccc(C)cc2)c(N2CCCC2)s1	-3.5	8.7	4.1	1.1	6.4	6.0	/	/
C[C@@H]1CN([C@@H](C)CO)C(=O)c2cccc(NC(=O)c3ccc(-c4nccs4)cc3)c2O[C@H]1CN(C)CC1CCCCC1	/	-4.1	5.7	-2.2	0.1	-10.7	/	/
SMILES	CaV13 FRET inh	DENV2 CPE rescue	PGC1a acetyl inh	ERAP1 HTS inh	Ecoli rRNA inh	GSIS activator	AID977621	AID977628
CN(C)c1ccc(-c2nnn(CC(=O)Nc3ccccc3N3CCOCC3)n2)cc1	-7.8	5.0	0.8	-1.3	-15.8*	15.8	-8.88	-13.5
CCC(C)c1ccccc1NC(=O)c1cccc(-n2cnnn2)c1 (stereo unspecified)	-3.5	-2.2	-8.4	-2.2	-21.1*	-9.7	-15	-11.3
C[C@H](CO)N1C[C@H](C)[C@@H](CN(C)Cc2ccccc2F)Oc2cc(C3=CCCCC3)ccc2S1(=O)=O	/	-13.1	-13.8	-0.5	0.9	7.0	/	/
Cc1ccc(-c2cnc3c(c2)C(=O)N([C@@H](C)CO)C[C@H](C)[C@@H](CN(C)CC2CCOCC2)O3)cc1	/	-3.6	6.3	1.8	2.0	8.5	/	/
CCC(=O)N1[C@@H]2CN(S(=O)(=O)c3ccccc3C)c3ccccc3[C@@H]2[C@@H]1CO	/	-2.8	-9.5	2.4	0.7	-1.3	/	/
CCCCNC(=O)c1onc(CSc2cc(C)cc(C)c2)c1C(=O)O	-9.1	14.6	5.2	-1.6	-29.2*	-6.6	-7.86	/
CN(C)S(=O)(=O)c1cccc(C(=O)OCC(=O)c2ccc3c(c2)NC(=O)CO3)c1	-8.1	2.2	3.7	0.3	-26.5*	5.5	-9.32	-9.2
Cc1ccc(N2C(=O)NC(NS(=O)(=O)c3ccccc3)(C(F)(F)F)C2=O)cc1C (stereo unspecified)	-5.8	/	4.1	-0.8	-17.2*	3.1	-11	/
Clc1ccc(-c2cn(-c3ccccc3)c3[n+]2CCS3)cc1	11.6	-0.3	-12.7	-0.2	-18.0*	-37.1	-12.1	?
O=C(C[n+]1ccn(-c2ccccc2)c1)c1ccc([N+](=O)[O-])cc1	-11.9	7.3	-4.2	-3.0	-21.7*	11.9	/	-7.84
CO[C@@H]1CN(C)C(=O)c2ccc(NC(C)=O)cc2OC[C@H](C)N(C(=O)CN2CCOCC2)C[C@H]1C	/	3.5	-0.4	-0.1	-0.1	7.1	/	/
